Activity calls are given as the source filed them.
Tests used:
[1] = system: PRMT1 (protein arginine N-methyltransferase 1); assay: small molecules binding arginine methyltransferase PRMT1 – biochemical, small-molecule microarray, 635 nm fluorescence, primary screen (AID 1088); conditions: higher = more signal;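 also: binding of Prmt1 protein to compounds spotted on small-molecule microarray slides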
[2] = growth effects on S. cerevisiae YJM789 – YJM789 clinical isolate, OD600, 24 h, basal, primary screen (AID 1089); conditions: higher = more signal, called active from +8 up or from −8 down;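 also: growth of clinical yeast isolate S. cerevisiae YJM 789 seeded 1000 cells per well; test concentration not given here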
[3] = S. pombe growth modifiers, basal conditions – strain 972, OD600, 24 h, no modulator, primary screen (AID 1090);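 also: basal condition with compound alone and no growth modifier present; test concentration not given here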; conditions: S. pombe 972 growth, higher = more signal, called active from +8 up or from −8 down
[4] = budding yeast growth modifiers under rapamycin – strain BY4716, OD600, 96 h, primary screen (AID 1091); also: test concentration not given here; conditions: S. cerevisiae BY4716 + rapamycin, higher = more signal, called active from +8 up or from −8 down
[5] = biological target: Torsin-1A-interacting protein 2 (Homo sapiens) (UniProt Q8NFQ8); assay: small molecules binding lysate-expressed LULL1 – cell lysate, human LULL1 lysate, 635/667 nm fluorescence, primary screen (AID 1092); conditions: small-molecule microarray, hLULL1 lysate binding, 635 nm fluorescence; higher = more signal;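 also: probe is lysate of COS7 cells overexpressing human LULL1; score merges per-feature 667 nm fluorescence with signal-to-noise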
Chain of Torsin-1A-interacting protein 2 (Homo sapiens) (Q8NFQ8 whole entry, looked up): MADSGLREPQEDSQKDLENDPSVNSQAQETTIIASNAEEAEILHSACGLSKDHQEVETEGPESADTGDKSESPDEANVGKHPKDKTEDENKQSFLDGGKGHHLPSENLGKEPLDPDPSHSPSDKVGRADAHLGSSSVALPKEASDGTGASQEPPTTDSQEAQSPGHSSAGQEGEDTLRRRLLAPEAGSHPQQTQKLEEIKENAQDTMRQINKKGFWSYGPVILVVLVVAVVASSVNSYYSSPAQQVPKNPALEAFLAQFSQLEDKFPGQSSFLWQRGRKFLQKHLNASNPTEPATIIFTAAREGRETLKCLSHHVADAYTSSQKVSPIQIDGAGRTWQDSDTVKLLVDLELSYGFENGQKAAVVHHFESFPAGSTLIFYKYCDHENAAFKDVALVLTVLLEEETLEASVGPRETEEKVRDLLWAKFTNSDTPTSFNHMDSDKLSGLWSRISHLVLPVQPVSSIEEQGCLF

[6] = optical density change of DRC41 E. coli – strain DRC41, OD650, 24 h, E. coli filamentation project, primary screen (AID 1093);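 also: MC1000 strain lacking acrAB efflux and sulA so SOS filamentation is blocked; test concentration not given here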; conditions: E. coli DRC41 growth, higher = more signal, called active from +8 up or from −8 down
[7] = probe aLefty2 binding to arrayed compounds – biochemical, biotinylated probe, 635/667 nm fluorescence, primary screen (AID 1094); conditions: small-molecule microarray, higher = more signal;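 also: score merges spot fluorescence near 667 nm with spot signal-to-noise ratio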
[8] = system: Noggin (protein binding on small-molecule microarray); assay: small molecules binding Noggin protein – biochemical, 635/667 nm fluorescence, primary screen (AID 1095); conditions: 635 nm fluorescence, higher = more signal;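 also: score merges 667 nm feature fluorescence with signal to noise over triplicate slides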
[9] = biological target: Neurogenic locus notch homolog protein 3 (Homo sapiens) (UniProt Q9UM47); assay: small molecules binding NOTCH3 protein – biochemical, 635/667 nm fluorescence, primary screen (AID 1096); conditions: small-molecule microarray, 635 nm fluorescence, higher = more signal
Chain of Neurogenic locus notch homolog protein 3 (Homo sapiens) (Q9UM47 whole entry, looked up): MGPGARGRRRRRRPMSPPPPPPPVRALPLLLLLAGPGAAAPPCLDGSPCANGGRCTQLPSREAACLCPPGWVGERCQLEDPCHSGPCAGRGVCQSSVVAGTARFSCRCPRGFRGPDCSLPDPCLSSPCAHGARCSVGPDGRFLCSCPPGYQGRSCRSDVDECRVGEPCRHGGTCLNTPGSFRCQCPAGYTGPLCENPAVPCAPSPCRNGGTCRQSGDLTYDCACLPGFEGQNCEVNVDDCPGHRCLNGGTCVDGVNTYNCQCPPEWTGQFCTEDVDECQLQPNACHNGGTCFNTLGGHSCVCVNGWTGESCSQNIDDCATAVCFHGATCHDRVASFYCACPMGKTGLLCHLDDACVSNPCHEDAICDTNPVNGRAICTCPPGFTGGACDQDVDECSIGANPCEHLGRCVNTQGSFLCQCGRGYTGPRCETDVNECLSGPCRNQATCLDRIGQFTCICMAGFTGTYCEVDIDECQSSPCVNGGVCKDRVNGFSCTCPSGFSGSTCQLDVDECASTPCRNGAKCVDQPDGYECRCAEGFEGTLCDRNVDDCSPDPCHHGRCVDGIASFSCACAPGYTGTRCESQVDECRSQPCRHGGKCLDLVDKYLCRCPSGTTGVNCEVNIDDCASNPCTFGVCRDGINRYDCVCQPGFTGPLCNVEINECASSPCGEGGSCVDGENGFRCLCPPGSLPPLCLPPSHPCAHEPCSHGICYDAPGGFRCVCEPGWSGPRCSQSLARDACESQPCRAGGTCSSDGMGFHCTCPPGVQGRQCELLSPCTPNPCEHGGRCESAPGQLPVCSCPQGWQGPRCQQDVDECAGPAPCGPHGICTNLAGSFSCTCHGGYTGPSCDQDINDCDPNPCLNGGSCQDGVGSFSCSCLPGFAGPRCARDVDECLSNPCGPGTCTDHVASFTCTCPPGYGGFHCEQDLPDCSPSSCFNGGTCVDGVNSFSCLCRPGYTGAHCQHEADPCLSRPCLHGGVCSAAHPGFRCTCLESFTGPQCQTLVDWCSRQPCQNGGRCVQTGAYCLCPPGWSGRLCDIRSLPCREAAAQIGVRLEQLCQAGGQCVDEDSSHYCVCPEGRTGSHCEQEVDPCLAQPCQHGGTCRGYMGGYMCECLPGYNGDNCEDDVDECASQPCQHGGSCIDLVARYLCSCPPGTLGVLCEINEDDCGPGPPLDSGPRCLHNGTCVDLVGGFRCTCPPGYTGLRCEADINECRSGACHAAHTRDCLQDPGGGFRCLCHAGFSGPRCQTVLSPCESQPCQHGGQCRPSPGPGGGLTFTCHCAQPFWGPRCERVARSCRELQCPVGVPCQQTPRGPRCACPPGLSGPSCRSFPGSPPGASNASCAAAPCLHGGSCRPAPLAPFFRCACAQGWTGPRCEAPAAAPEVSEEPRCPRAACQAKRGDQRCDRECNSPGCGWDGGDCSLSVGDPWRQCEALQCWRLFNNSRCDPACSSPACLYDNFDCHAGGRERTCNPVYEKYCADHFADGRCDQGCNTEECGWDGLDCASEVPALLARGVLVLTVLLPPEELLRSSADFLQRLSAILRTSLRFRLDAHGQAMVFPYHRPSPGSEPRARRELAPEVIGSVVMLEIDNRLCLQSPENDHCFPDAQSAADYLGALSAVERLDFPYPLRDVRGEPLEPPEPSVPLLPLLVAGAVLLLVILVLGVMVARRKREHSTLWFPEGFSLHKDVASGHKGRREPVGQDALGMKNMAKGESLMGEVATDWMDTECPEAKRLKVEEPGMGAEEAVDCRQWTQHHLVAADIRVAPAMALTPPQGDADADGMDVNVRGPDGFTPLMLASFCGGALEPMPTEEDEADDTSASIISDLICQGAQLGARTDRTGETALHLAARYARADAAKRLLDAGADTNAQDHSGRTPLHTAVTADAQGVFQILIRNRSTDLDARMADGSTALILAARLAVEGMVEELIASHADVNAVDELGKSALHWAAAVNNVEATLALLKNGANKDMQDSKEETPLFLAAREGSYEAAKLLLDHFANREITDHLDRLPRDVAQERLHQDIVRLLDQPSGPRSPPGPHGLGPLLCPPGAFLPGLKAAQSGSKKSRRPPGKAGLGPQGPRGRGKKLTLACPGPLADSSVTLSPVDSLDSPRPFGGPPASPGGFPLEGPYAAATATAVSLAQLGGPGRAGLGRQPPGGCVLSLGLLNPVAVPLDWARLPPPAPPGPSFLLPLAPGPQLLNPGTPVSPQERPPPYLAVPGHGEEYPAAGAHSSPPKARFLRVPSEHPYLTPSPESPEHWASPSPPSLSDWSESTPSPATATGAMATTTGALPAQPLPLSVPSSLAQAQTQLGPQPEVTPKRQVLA

[10] = probe aEGFR binding to arrayed compounds – biochemical, biotinylated probe, 635/667 nm fluorescence, primary screen (AID 1097); conditions: small-molecule microarray, higher = more signal;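 also: probe is a biotinylated anti-EGFR antibody binding compounds printed on slides; score combines fluorescence near 667 nm and signal to noise of each spot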

| SMILES | composite z-score [1] | z-score [2] | z-score [3] | z-score [4] | composite z-score [5] | z-score [6] | composite z-score [7] | composite z-score [8] | composite z-score [9] | composite z-score [10] |
| --- | --- | --- | --- | --- | --- | --- | --- | --- | --- | --- |
| O=C1c2ccccc2[C@](Cc2ccccc2I)(C(=O)O)[C@H](c2ccc(CO)cc2)N1C1CCCCC1 | 1.54 | -0.602 (inactive) | -2.37 (inactive) | -0.997 (inactive) | 2.56 | 2.51 (inactive) | 0.143 | 0.597 | 1.01 | 0.252 |
| O=C/C=C/c1ccc(/C=C/c2ccccc2)cc1 | -0.742 | -2.92 (inactive) | -19.7 (active) | -1.59 (inactive) | -0.917 | 1.51 (inactive) | 0.0262 | -0.43 | -1.2 | -0.225 |
| C[C@@H]1NC(=O)CC=C[C@@H](C)[C@@H]2C=C[C@H](O)[C@@H](COC(=O)[C@H](C)NC(=O)CC=C[C@@H](C)[C@@H]3C=C[C@H](O)[C@@H](COC1=O)O3)O2 | 0.0027 | -1.07 (inactive) | -2.24 (inactive) | -0.764 (inactive) | -0.178 | 0.602 (inactive) | -0.221 | 0.464 | 0.108 | -0.0262 |
| CCOC(=O)C[C@H]1[C@H](OC(=O)c2ccccc2-c2ccccc2)[C@@H](NC(=O)c2ccc(-c3ccccc3)cc2)c2cc(OCCCO)ccc2N1C(=O)Cc1ccc(OC)cc1 | 0.362 | -0.39 (inactive) | -0.826 (inactive) | 0.27 (inactive) | 0.775 | -0.857 (inactive) | -0.0435 | 0.19 | 0.266 | 0.0651 |
| COCCOC(=O)N1C(=O)[C@@]2(c3cc(C#CC4=CCCCC4)ccc31)[C@H](c1ccc(O)cc1)N1[C@H](c3ccccc3)[C@H](c3ccccc3)OC(=O)[C@H]1[C@@H]2C(=O)N1CCCCCCC1 | 1.57 | 0.2 (inactive) | -1.06 (inactive) | 0.776 (inactive) | 2.11 | 2.01 (inactive) | 0.367 | 1.42 | 1.13 | 0.0143 |
| CO[C@H]1COC(=O)[C@@H](C)COC(=O)[C@H](Cc2ccccc2)NC(=O)CC=C[C@H]1C | 0.525 | -0.662 (inactive) | -1.25 (inactive) | -0.544 (inactive) | -0.274 | 0.331 (inactive) | -0.302 | 1.26 | 0.722 | -0.188 |
| CO[C@@H]1COC(=O)[C@H](COCc2ccccc2)NC(=O)CC=C[C@@H](C)[C@H](OC)COC(=O)[C@H](COCc2ccccc2)NC(=O)CC=C[C@H]1C | 0.0472 | 0.982 (inactive) | -0.371 (inactive) | 0.921 (inactive) | -0.0267 | -0.405 (inactive) | -0.226 | 0.63 | -0.511 | -0.0605 |
| NC(=O)NCC#Cc1ccc2c(c1)[C@]1(C(=O)N2)[C@H](c2ccccc2OCCO)N2[C@H](c3ccccc3)[C@H](c3ccccc3)OC(=O)[C@H]2[C@@H]1C(=O)N1CCN(c2ncccn2)CC1 | 1.54 | 1.73 (inactive) | 0.0422 (inactive) | 4.25 (inactive) | 2.7 | 2.9 (inactive) | 0.276 | 1.17 | 1.02 | -0.0286 |
| COC(=O)[C@@]1(Cc2ccccc2)[C@H]2c3cc(C(=O)N4CCCC4)n(CCN4CNCC4=O)c3C[C@H]2CN1C(=O)c1ccccc1 | -0.337 | -0.465 (inactive) | 0.826 (inactive) | -0.153 (inactive) | 1.93 | -0.0756 (inactive) | 0.154 | -0.113 | 0.494 | -0.013 |
| O=C1OCCC=C[C@H]2OC34C=CCN(Cc5ccccc5)C(=O)[C@H]3N(CCO)C(=O)[C@@H]4C12 (stereo not given in full) | -1.05 | -2.04 (inactive) | -4.14 (inactive) | -1.5 (inactive) | -0.89 | 2.71 (inactive) | -0.172 | -0.526 | -0.634 | -0.304 |
| CCC(=O)[C@]12O[C@@]3([C@@H]4C(=O)OCC[C@@H]41)N(CC)C(C)=C(C(=O)OC)[C@@H](c1ccccc1)N3C2=O | -0.486 | -1.62 (inactive) | -1.89 (inactive) | -0.153 (inactive) | 0.155 | 0.421 (inactive) | -0.0928 | 0.152 | -0.37 | -0.0818 |
| C=CC[C@]1(C(=O)O)N=C(c2ccc(OCCCO)cc2)O[C@H]1c1ccccc1N=[N+]=[N-] | -0.417 | 0.942 (inactive) | -0.155 (inactive) | -0.336 (inactive) | 2.62 | 1.32 (inactive) | 0.0313 | -0.491 | -0.33 | -0.0059 |
| COc1cc([C@@H]2N[C@H](C(=O)O)Cc3c2[nH]c2ccccc32)cc(OC)c1OC | -0.504 | -0.258 (inactive) | -0.581 (inactive) | -0.611 (inactive) | 0.235 | 0.233 (inactive) | -0.123 | 0.367 | 0.475 | -0.0069 |
| CN1C(=O)C2C=CC(C(O)c3ccc(N(C)C)cc3)N(Nc3ccc([N+](=O)[O-])cc3[N+](=O)[O-])C2C1=O (stereo not given) | 1.1 | 0.0069 (inactive) | -0.0787 (inactive) | -0.183 (inactive) | 2.77 | -0.465 (inactive) | 0.452 | 0.0496 | 1.1 | 0.335 |
| COCCCNC(=O)[C@@]1(c2ccc([N+](=O)[O-])cc2)CC(=O)N(C2CCCCC2)[C@@H]1c1ccc(CO)cc1 | 0.139 | -0.707 (inactive) | -0.591 (inactive) | -0.432 (inactive) | 2.04 | 0.77 (inactive) | -0.509 | -0.836 | -0.193 | -0.421 |
| COC(=O)C1=C(C)N(Cc2ccccc2)c2c(C(=O)OC)c(C(=O)OC)c(C(=O)OC)c(=O)n2[C@@H]1c1ccccc1 | 0.269 | -0.677 (inactive) | -1.75 (inactive) | -0.389 (inactive) | 0.309 | 0.535 (inactive) | -0.195 | 0.433 | 0.699 | -0.065 |
| C[N+](C)(C)CCCCNC(=O)[C@@H]1C[C@@H]2C(=O)N3CCC[C@H]3C(=O)N2[C@@H]1c1cccc(OCCO)c1 | 0.869 | -1.09 (inactive) | -1.74 (inactive) | -2.42 (inactive) | 0.381 | 1.54 (inactive) | -0.123 | 1.64 | 0.751 | 0.0051 |
| C[N+](C)(C)CCCC[C@@H]1NC(=O)[C@H]2C[C@@H](C(=O)NCc3ccc(F)cc3)[C@@H](c3cccc(OCCO)c3)N2C1=O | 1.47 | -1.69 (inactive) | -1.62 (inactive) | -0.736 (inactive) | 0.823 | 0.973 (inactive) | -0.166 | 1.62 | 0.716 | -0.118 |
| CCOC(=O)[C@H]1C/C=C/C[C@H](C(=O)OCC)C(=O)O[C@H]2[C@@H](OC)O[C@H](CO)[C@@H](OC(=O)Nc3ccc(Br)cc3)[C@@H]2OC1=O | 1.54 | 0.343 (inactive) | -2.37 (inactive) | 31.7 (active) | 2.93 | 2.91 (inactive) | 0.45 | 0.933 | 0.869 | -0.121 |
| COC(=O)[C@@]1(Cc2ccccc2CN=[N+]=[N-])N=C(c2ccc(OCCCO)cc2)O[C@H]1c1ccccc1N=[N+]=[N-] | 1.42 | 0.763 (inactive) | 2.17 (inactive) | 36 (active) | 2.18 | 0.0738 (inactive) | -0.184 | 0.0678 | 0.698 | -0.0372 |
| C=CC[C@@]1(C(=O)N2CCOCC2)N=C(c2ccc(OCCCO)cc2)O[C@@H]1c1ccccc1 | 0.142 | 0.509 (inactive) | -1.61 (inactive) | 0.352 (inactive) | 2.71 | 1.33 (inactive) | 0.0634 | -0.506 | -1.35 | -0.0728 |
| COC(=O)C[C@H]1O[C@]2(C(=O)N(C)c3ccccc32)[C@@H](C)[C@@H]1[Si](C)(C)c1ccc(OC)cc1 | 0.53 | -3.04 (inactive) | -16.7 (active) | -1.54 (inactive) | 0.49 | 1.67 (inactive) | -0.0667 | 1.07 | 0.622 | 0.0104 |
| CO[C@@H]1COC(=O)[C@H](C)NC(=O)CC=C[C@@H](C)[C@H](NS(=O)(=O)c2ccc(C)cc2)COC(=O)CC=C[C@@H]1C | -0.844 | 0.79 (inactive) | -0.0181 (inactive) | 0.256 (inactive) | -0.382 | 0.452 (inactive) | -0.207 | -0.0396 | -0.693 | -0.211 |
| C=CCc1cccc([C@@H]2[C@@H](C)CC[C@H]3C(=O)N4[C@H](c5cccc(CC=C)c5)[C@@H](C)CC[C@H]4C(=O)N23)c1 | 0.592 | -0.988 (inactive) | 0.0313 (inactive) | 6.6 (inactive) | 0.785 | 0.533 (inactive) | 0.0163 | 0.432 | 0.671 | -0.124 |
| O=C(NCc1ccccc1)[C@@]1(CCS(=O)(=O)c2ccccc2)COC(c2ccc(OCCCO)cc2)=N1 | 1.53 | -0.53 (inactive) | -0.111 (inactive) | 31.5 (active) | 3.6 | 2.12 (inactive) | 0.167 | 0.16 | 1.13 | 0.0033 |
| CO[C@H]1COC(=O)[C@@H](OCc2ccccc2)C=C[C@H](C)[C@@H](OC)COC(=O)[C@H](OCc2ccccc2)C=C[C@@H]1C | -0.374 | -2.92 (inactive) | -2.88 (inactive) | -0.495 (inactive) | -0.233 | -0.255 (inactive) | -0.462 | 0.816 | -0.472 | -0.188 |
| O=C1C[C@@](C(=O)NC2CC2)(c2ccc([N+](=O)[O-])cc2)[C@@H](c2ccc(CO)cc2I)N1CC12CC3CC(CC(C3)C1)C2 | 1.48 | 1.82 (inactive) | 1.19 (inactive) | 5.3 (inactive) | 2.96 | -1.05 (inactive) | -0.145 | 1.32 | 1.07 | -0.198 |
| C=CCN(C(=O)C1N(c2ccc(CCO)cc2)C(=O)C2C(C(=O)O)C3C=CC21O3)C(C)(C)C (stereo not given) | -1.91 | -0.696 (inactive) | -1.89 (inactive) | -0.569 (inactive) | 1.94 | 2.89 (inactive) | -0.014 | -3.2 | -1.92 | -0.356 |
| CCOC(=O)C1=CCC(c2cccc3ccccc23)N(S(=O)(=O)c2ccc(C)cc2)C1 (stereo not given) | 0.614 | -0.109 (inactive) | 1.4 (inactive) | 3.55 (inactive) | 1.64 | -0.461 (inactive) | 0.346 | -0.375 | 0.976 | 0.211 |

From PubChem BioAssay
